Test [1] concerns Vero E6 infected with SARS-CoV-2. Nature of the test: morphology score (similarity to uninfected cells); higher = more like uninfected cells. The following applies: 24 h.
For test [2] the test system is unchanged. Put plainly: SARS-CoV-2 infection rate relative to infected DMSO; higher = more infection, active = 60 or less. The conditions noted are these: 24 h.

For 30 compounds, morphology score and SARS-CoV-2 infection rate results are on record in the supplement of paper PMC13380429.

Molecules are shown by their SMILES.

Compound `CCCCCCCCCCC(=O)O[C@H]1CC[C@H]2[C@@H]3CCC4=CC(=O)CC[C@]4(C)[C@H]3CC[C@]12C` [Testosterone (undecanoate)] (10 µM) registered a morphology score in test [1] of 0.107. For the same compound, in test [2], the SARS-CoV-2 infection rate is 98.5% (inactive).

For the compound `CCCn1c(=O)c2nc(C34CC5CC(CC3C5)C4)[nH]c2n(CCC)c1=O` (10 µM), the morphology score in test [1] amounted to 0.134. The SARS-CoV-2 infection rate in test [2] was 94% (inactive).

`COc1ccc(S(=O)(=O)Nc2cccnc2Nc2ccc(O)cc2)cc1` (10 µM) yielded a morphology score in test [1] of -0.213. The SARS-CoV-2 infection rate in test [2] is 106% (inactive).

`CSCC[C@H](NC(=O)[C@H](Cc1ccccc1)NC(=O)CNC(=O)CNC(=O)[C@@H](N)Cc1ccc(O)cc1)C(=O)O` [metenkephalin] (10 µM) gave a morphology score in test [1] of 0.247. Moreover, in test [2], the SARS-CoV-2 infection rate is 91% (inactive).

The compound `COc1ccc2[nH]c3c(-c4cccc5ccccc45)nccc3c2c1` (10 µM) showed a morphology score in test [1] of -0.0282. For the same compound, in test [2], the SARS-CoV-2 infection rate is 111% (inactive).

In test [1], `O=c1c(O)c(-c2cc(O)c(O)c(O)c2)oc2cc(O)cc(O)c12` [myricetin] (10 µM) gave a morphology score of 0.195. Further, in test [2], the SARS-CoV-2 infection rate is 110% (inactive).

In turn, `CN1[C@@H]2CC[C@H]1C[C@@H](OC(=O)N1Cc3ccccc3NC1=O)C2` (10 µM) had a morphology score in test [1] of 0.0635. For the same compound, in test [2], the SARS-CoV-2 infection rate is 108% (inactive).

In the case of `CC(=O)O[C@]1(C(C)=O)CC[C@H]2[C@@H]3C=C(C)C4=CC(=O)CC[C@@H]4[C@H]3CC[C@@]21C` [nomegestrol-acetate] (10 µM), in test [1], the morphology score worked out at 0.147. In test [2], the SARS-CoV-2 infection rate is 95% (inactive).

The compound `NS(=O)(=O)NCCNc1nonc1/C(=N/O)Nc1ccc(F)c(Br)c1` (10 µM) had a morphology score in test [1] of 0.162. For the same compound, in test [2], the SARS-CoV-2 infection rate is 112% (inactive).

Consider `O=C(Nc1ccc(S(=O)(=O)Nc2nccs2)cc1)C(c1ccccc1)c1ccccc1` (10 µM), for which, in test [1], the morphology score was -0.0899. Moreover, the SARS-CoV-2 infection rate in test [2] was 105% (inactive).

`Nc1cc(C(Cl)=C(Cl)Cl)c(S(N)(=O)=O)cc1S(N)(=O)=O` [clorsulon] (10 µM) yielded a morphology score in test [1] of 0.206. In addition, the SARS-CoV-2 infection rate in test [2] is 98% (inactive).

Turning to `Cc1cccn2c(=O)c(/C=C(\C#N)c3nc4ccccc4s3)c(Oc3ccc(F)cc3)nc12` (10 µM), in test [1], the morphology score came out at 0.0128. The SARS-CoV-2 infection rate in test [2] was 102% (inactive).

For `N#C/C(=C\c1ccc(O)c(O)c1)C(=O)NCc1ccccc1` (10 µM), in test [1], the morphology score was 0.214. For the same compound, the SARS-CoV-2 infection rate in test [2] is 98% (inactive).

Compound `CCCCNC(=O)NS(=O)(=O)c1ccc(C)cc1` [tolbutamide] (10 µM) displayed a morphology score in test [1] of 0.121. The SARS-CoV-2 infection rate in test [2] is 96.5% (inactive).

Consider `CCN(CC)CCNC(=O)c1ccc(N)cc1` [procainamide] (10 µM), for which the morphology score in test [1] came to 0.00737. For the same compound, the SARS-CoV-2 infection rate in test [2] was 116% (inactive).

Regarding `CC(C)C(=O)OC[C@@]1(N=[N+]=[N-])O[C@@H](n2ccc(N)nc2=O)[C@H](OC(=O)C(C)C)[C@@H]1OC(=O)C(C)C` [balapiravir] (10 µM), the morphology score in test [1] was found to be 0.0882. In addition, the SARS-CoV-2 infection rate in test [2] is 88% (inactive).

`Cc1ccc2c(=O)c3ccccc3n(CCCN)c2c1C` (10 µM) had a morphology score in test [1] of -0.144. In test [2], the SARS-CoV-2 infection rate is 110% (inactive).

Regarding `CSc1cc2c(cc1C(F)(F)F)N(C(=O)Nc1cccnc1)CC2` (10 µM), the morphology score in test [1] was -0.166. In addition, the SARS-CoV-2 infection rate in test [2] is 112% (inactive).

As for `Cc1ccc(-c2n[nH]c3c2C(c2cccc(O)c2)N(c2ccc(C(=O)O)cc2)C3=O)cc1` (stereo not given) (10 µM), in test [1], the morphology score came to 0.169. Besides, the SARS-CoV-2 infection rate in test [2] is 91.5% (inactive).

On to `COc1cc2nc(N3CCN(C(=O)C4CCCO4)CC3)nc(N)c2cc1OC` (stereo not given) [terazosin] (10 µM), for which, in test [1], the morphology score is -0.108. Also, the SARS-CoV-2 infection rate in test [2] was 110% (inactive).

With `CCCCC(=O)O[C@]1(C(=O)CO)[C@@H](C)C[C@H]2[C@@H]3CCC4=CC(=O)C=C[C@]4(C)[C@@]3(F)[C@@H](O)C[C@@]21C` (10 µM), in test [1], the morphology score was -0.0636. In addition, the SARS-CoV-2 infection rate in test [2] is 112% (inactive).

For `CC(C)(C)NCC(O)c1ccc(O)c(CO)c1` (stereo not given) [albuterol] (10 µM), in test [1], the morphology score came to 0.108. Also, the SARS-CoV-2 infection rate in test [2] is 100% (inactive).

As to `N#C[C@H](O[C@@H]1O[C@H](CO[C@@H]2O[C@H](CO)[C@@H](O)[C@H](O)[C@H]2O)[C@@H](O)[C@H](O)[C@H]1O)c1ccccc1` [amygdalin] (10 µM), in test [1], the morphology score was 0.155. Besides, the SARS-CoV-2 infection rate in test [2] was 106% (inactive).

In test [1], `N#Cc1ccc(C(c2ccc(C#N)cc2)n2cncn2)cc1` [letrozole] (10 µM) returned a morphology score of 0.138. In addition, in test [2], the SARS-CoV-2 infection rate is 102% (inactive).

For `CC1(C)CC[C@]2(C(=O)O)CC[C@]3(C)C(=CC[C@@H]4[C@@]5(C)CC[C@H](O)C(C)(C)[C@@H]5CC[C@]43C)[C@@H]2C1` [oleanolic-acid] (10 µM), the morphology score in test [1] was 0.0528. Besides, in test [2], the SARS-CoV-2 infection rate was 110% (inactive).

In test [1], `CNC(=O)c1nn(C)c2c1C(C)(C)Cc1cnc(Nc3ccc(N4CCN(C)CC4)cc3)nc1-2` (10 µM) had a morphology score of -0.142. Further, the SARS-CoV-2 infection rate in test [2] was 112% (inactive).

In test [1], `Clc1cccc(SC2CCNCC2)n1` [anpirtoline] (10 µM) registered a morphology score of 0.0464. For the same compound, the SARS-CoV-2 infection rate in test [2] was 106% (inactive).

In turn, `NC1=NC(=O)N([C@H]2C[C@H](O)[C@@H](CO)O2)CN1` (10 µM) displayed a morphology score in test [1] of 0.0264. In test [2], the SARS-CoV-2 infection rate was 106% (inactive).

For the compound `CC(C)C(N)=O` [isobutyramide] (10 µM), the morphology score in test [1] came out at 0.073. The SARS-CoV-2 infection rate in test [2] is 111% (inactive).

With `Cc1cc2nc3c(=O)[nH]c(=O)nc-3n(C[C@H](O)[C@H](O)[C@H](O)CO)c2cc1C` [riboflavin] (10 µM), the morphology score in test [1] was found to be 0.208. For the same compound, the SARS-CoV-2 infection rate in test [2] was 102% (inactive).
